The target of the first assay is SRPK1. In words: pooled miR-30 sensor sort-seq; sequence = guide strand. Particulars: shRNA.
For the sequence TATTCTTTGACATTTTGTCAGC, the sensor-assay potency score (higher = more potent) was -0.83.

For TAGTTGAACAACCATTTCTCTA, the sensor-assay potency score (higher = more potent) is -1.08.

In turn, TTCGCTTCTCTAGTAATTCTGC displayed a sensor-assay potency score (higher = more potent) of 0.131.

As for TAACTTTCGGATCACATGGTAT, the sensor-assay potency score (higher = more potent) was -1.15.

TAGCATTATGTAGATCCTCTTT: the sensor-assay potency score (higher = more potent) was -0.224.

Regarding TTTGATGATCCACTTGAGCAGA, the sensor-assay potency score (higher = more potent) was -0.465.

As to TATGTGTTCCATTAACTCCTGA, the sensor-assay potency score (higher = more potent) was -0.508.

As to TACAATAATCATTAGGATCTTC, the sensor-assay potency score (higher = more potent) was -0.347.

Take TTTAAAGTCATCTAGTAGTTGA: the sensor-assay potency score (higher = more potent) is -0.439.

Consider TTCCATAAGCGTTTGATCCTGG, for which the sensor-assay potency score (higher = more potent) was 0.385.

For the sequence TTATAGGTGTACAAGAGTCTGT, the sensor-assay potency score (higher = more potent) is -0.536.

As to ATCTAGTAGTTGAACAACCATT, the sensor-assay potency score (higher = more potent) was -1.39.

The target of the next assay is SRSF11. The description is as above. Particulars: shRNA.
As to TTCTTTACTAGAGGTATCCGAT, the sensor-assay potency score (higher = more potent) is -0.524.

As to TAAGCTTCAGCAACTGATCTGC, the sensor-assay potency score (higher = more potent) was 0.509.

Take TATCTGGTTCTATAGCAGCAGA: the sensor-assay potency score (higher = more potent) was -1.33.

The sequence TTCCTCTTCATCATAATCCCGT registered a sensor-assay potency score (higher = more potent) of 0.0321.

Sequence TAGAACGTGATCTTGATCTTGA yielded a sensor-assay potency score (higher = more potent) of 0.589.

TCTTCTTGCTTGTTGATCGTTC gave a sensor-assay potency score (higher = more potent) of 0.0447.

TACATCTTTATCACTCTCTGAT: the sensor-assay potency score (higher = more potent) is 0.584.

In turn, TTGCACTTCTAGAACGTCTGGC showed a sensor-assay potency score (higher = more potent) of 0.928.

For TTAGGGACTGTGCTTCTCGTAC, the sensor-assay potency score (higher = more potent) was -0.978.

Take TAACAGGAGCTTTATAACCATT: the sensor-assay potency score (higher = more potent) was -1.45.

The record behind these values is the OligoGym collection.
Note: reference of the scale not given here.
